The source of these data is PubChem BioAssay (NCATS).

Test [1] deals with Lysosomal acid glucosylceramidase (Homo sapiens) (UniProt P04062). The experiment in a line: Glucocerebrosidase-p2 (AID 348; in the data active = potency below about 10 µM; also: potency is read from the fitted curve at half-maximal effect). The note with it: purified GBA, blue fluorogenic substrate, 40 min. In short, it runs like this: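 Normal human glucocerebrosidase (0.2 nM) with blue fluorogenic substrate (80 uM final) in citrate/phosphate pH 5.9 with 10mM sodium taurocholate, 0.01% tween-20; 40 min RT, NaOH/glycine stop; fluorescence Ex 365/Em 440; AC50 from a titration from 0.6 nM upwards.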

A short description of test [2]: AP1 Signaling Pathway (AID 357). Also: % is scaled to controls: 0 for no effect and ±100 for the full control effect. The note with it: ME-180 AP-1-bla reporter, EGF-induced, beta-lactamase ratio, 5 h; at 7.69 µM (top of the series) unless noted. In a few lines: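 Titration-series screen for positive or negative modulators of EC50 EGF-induced signaling in ME-180 cells carrying an AP-1-driven beta-lactamase reporter. After 5 hours at 37 degrees Celsius, CCF4 460nm/530nm emission ratio gave %Activity; AC50 values derived.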

A short description of test [3]: NFAT Signaling Pathway (AID 444).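 Also: carbachol stimulus at about its EC50 of 1 µM final; % is scaled to controls: 0 for no effect and ±100 for the full control effect.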 To be noted: Jurkat NFAT-bla M1, carbachol, beta-lactamase ratio, 5 h; at 7.69 µM (top of the series) unless noted. In a few lines:
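Jurkat cells carrying an NFAT-driven β-lactamase reporter and co-transfected muscarinic M1 receptor were treated with compound plus carbachol (1 uM final, an EC50 level) for 5 h at 37 °C. CCF4 loading followed for 1 h at RT; 460/530 nm ratio gave %activity.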

Test [4] is described as follows: Stat Signaling Pathway (AID 446).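 Also: ME-180 cervical cancer cells given 40 pM IL-6 alongside compound; SIE-controlled beta-lactamase reporter measured as 460/530 nm FRET emission ratio; % is scaled to controls: 0 for no effect and ±100 for the full control effect.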 To be noted: ME-180 (cervical carcinoma) SIE beta-lactamase reporter, IL-6 stimulated, 5 h; at 7.69 µM (top of the series) unless noted. In short, it runs like this:
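Overnight-plated ME-180 cells bearing a STAT Inducible Element beta-lactamase reporter; 5 h co-exposure to compound and 40 pM IL-6; values normalized to 300 pM IL-6 and 125 nM JAK inhibitor controls.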

For test [5], the target named is Glucocorticoid receptor (Homo sapiens) (UniProt P04150). Put plainly: GR-GFP Redistribution (AID 450;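 active = compounds whose dose series gives a full or clear partial fitted curve of increased nuclear translocation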; also: potency is read from the fitted curve at half-maximal effect). The note with it: U2OS GR-GFP nuclear translocation, laser cytometry, 2 h.
Test [6] shares this target. The experiment in a line: GR-EFC Redistribution (AID 451; calls by dose curve; also: potency is read from the fitted curve at half-maximal effect). To be noted: CHO-K1 GR-EFC translocation, beta-gal luminescence, 2 h. In short, it runs like this: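 CHO-K1 cells stably expressing nuclear-localized β-gal enzyme acceptor and GR fused C-terminally to the enzyme donor fragment; ligand-driven nuclear translocation restores β-gal by complementation. Compounds titrated up to 46 uM final, 2 h at 37 °C; luminescence read.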

In test [7] the target is Mitogen-activated protein kinase 10 (Mus musculus) (UniProt Q61831). The experiment in a line: JNK3 AlphaScreen Assay (AID 530).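 Also: kinase came from lysate of stimulated human HepG2 cells; signal reports phosphorylation of biotinylated GST-cJun 1-79 at Ser73 with 10 µM ATP; % is scaled to controls: 0 for no effect and ±100 for the full control effect.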 The note with it: JNK3 lysate, c-Jun phosphorylation; series mostly up to 57.1 µM. In a few lines:
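Phosphorylation of biotinylated GST-cJun(1-79) at Ser73 is measured by AlphaScreen proximity luminescence. Enzyme is JNK3 in HepG2 lysates activated with interleukin-1beta and tumor necrosis factor alpha; ATP is 10 uM final.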
A general note: Bead proximity is the source of the signal in Alpha formats.

The target of test [8] is 3',5'-cyclic-AMP phosphodiesterase 4B (Homo sapiens) (UniProt Q07343). The experiment in a line: qHTS Assay for Inhibitors of PDE-IV (AID 607; active = well fitted activation curve with a large enough effect in the main read-out, with a control signal flat, not every such curve was filed as active; also: % of control where 0% means no effect). The note with it: HEK293 ACTOne CNG channel cells, membrane potential fluorescence; series mostly up to 22.9 µM. In short, it runs like this:
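Live HEK293 cells with a modified cyclic nucleotide-gated (CNG) channel report intracellular cAMP via membrane-potential dye fluorescence (ex 535/em 590 nm). Endogenous PDE-IV was targeted. Compounds were tested at up to 22.9 uM final; RO 20-1724 100 uM served as control.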
A general note: Quantitative high-throughput screening tests each substance at several concentrations.

Test [9] is described as follows: Primary qHTS for small molecule stabilizers of the endoplasmic reticulum resident proteome: Secreted ER Calcium Modulated Protein (SERCaMP) assay (AID 1508630; active = well fitted curve in the direction sought with a large enough effect; an effect the other way counts as inactive or inconclusive; also: % is scaled to controls: 0 for no effect and ±100 for the full control effect). To be noted: SH-SY5Y GLuc-SERCaMP (Gaussia luciferase released on ER calcium loss) secretion, thapsigargin, luminescence; series mostly up to 38.4 µM. In a few lines:
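The SH-SY5Y reporter protocol was run at 3 concentrations up to 38.3 uM (primary) or 11 concentrations (follow-up): 16 h compound, 100 nM thapsigargin for 4 h, then extracellular luciferase luminescence.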

In test [10] the target is Cytochrome P450 1A2 (Homo sapiens) (UniProt P05177). Put plainly: p450-cyp1a2 (AID 410; calls by dose curve; also: potency is read from the fitted curve at half-maximal effect). The note with it: recombinant CYP1A2, luciferin-ME demethylation, luminescence; series mostly up to 57 µM. In a few lines: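 Luminescent demethylation readout: Luciferin-ME (100uM, equal to Km) turned over by 20nM CYP1A2 for 60 min at room temperature after NADPH regeneration addition, following 10 min compound preincubation. Normalization used 57 uM furafylline as full inhibition.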

In test [11] the target is Cytochrome P450 3A4 (Homo sapiens) (UniProt P08684). The experiment in a line: qHTS Assay for Activators of Cytochrome P450 3A4 (AID 885; active = well fitted curve in the direction sought with a large enough effect; an effect the other way counts as inactive or inconclusive; also: nearly all actives have a fitted effect of over 65% in size). The note with it: recombinant CYP3A4, Luciferin-PPXE luminescence, 60 min; series mostly up to 57.1 µM. In a few lines:
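Using 20nM recombinant human CYP3A4 in potassium phosphate (200mM), substrate Luciferin-PPXE at 25uM, luminescent luciferin detection followed a 60-min RT NADPH reaction; data scaled to 57 uM ketoconazole.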

Test [12] has as its target Cytochrome P450 2D6 (Homo sapiens) (UniProt P10635). The experiment in a line: qHTS Assay for Inhibitors and Substrates of Cytochrome P450 2D6 (AID 891; active = well fitted curve in the direction sought with a large enough effect; an effect the other way counts as inactive or inconclusive; also: potency is read from the fitted curve at half-maximal effect; nearly all actives have a fitted effect of over 60% in size). To be noted: recombinant CYP2D6, luciferin-ME EGE luminescence; series mostly up to 57.1 µM. In a few lines:
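Luminescent read-out of luciferin formed by 5 nM human CYP2D6 demethylating 30 uM Luciferin-ME EGE (Km level) over 60 min at room temperature after NADPH regeneration addition. Data normalized to full inhibition by 1.43 uM quinidine.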

Test [13] has as its target Ubiquitin carboxyl-terminal hydrolase 1 (Homo sapiens) (UniProt O94782). The experiment in a line: Inhibitors of USP1/UAF1: Pilot qHTS (AID 504865; active = well fitted curve in the direction sought with a large enough effect; an effect the other way counts as inactive or inconclusive;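 also: rhodamine fluorescence freed from ubiquitin-rhodamine substrate followed over time; top concentration of the series differs between compounds; % is scaled to controls: 0 for no effect and ±100 for the full control effect; nearly all actives have a fitted effect of over 35% in size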). To be noted: purified USP1/UAF1, Ub-rhodamine cleavage fluorescence; series mostly up to 54.9 µM. In short, it runs like this: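 1nM USP1/UAF1 + cpd, 15 min RT; start w/ Ub-Rho 150nM final; kinetic FL 480/540 nm, 6 reads q60 s. Buffer 50mM HEPES pH 7.8, 0.5mM EDTA, 1mM TCEP, 0.01% Tween-20, 0.1 mg/ml BSA.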

The target of test [14] is Cytochrome P450 2C9 (Homo sapiens) (UniProt P11712). The experiment in a line: qHTS Assay for Inhibitors and Substrates of Cytochrome P450 2C9 (AID 883; active = well fitted curve in the direction sought with a large enough effect; an effect the other way counts as inactive or inconclusive; also: % is scaled to controls: 0 for no effect and ±100 for the full control effect; nearly all actives have a fitted effect of over 60% in size). To be noted: recombinant CYP2C9, luciferin-H luminescence, 60 min; series mostly up to 57.1 µM. In a few lines:
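CYP2C9 deoxyluciferin hydroxylation, 37C, 60 min with NADPH regeneration; 10nM enzyme, 100uM Luciferin-H (KM). Glo detection reagent stopped reaction; luminescence normalized to sulphaphenazole (57uM) full inhibition.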

Test [15] is described as follows: Confirmation and Secondary Assay for Modulators of Hemoglobin Beta Chain Splicing at IVS2 705 locus (AID 930; active = well fitted curve in the direction sought with a large enough effect; an effect the other way counts as inactive or inconclusive; also: % of control where 0% means no effect). To be noted: HeLa EGFP-705 splicing reporter, GFP fluorescence, 48 h; series mostly up to 38.3 µM. In short, it runs like this: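 HeLa cells stably carrying EGFP interrupted by mutant beta-globin intron 2 (IVS2-705) treated 2 days at 37C with compound; 500 nM antisense PNA as control. Correct splicing read as total peak GFP intensity per well by laser-scanning cytometry.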

Test [16] addresses Cytochrome P450 3A4 (Homo sapiens) (UniProt P08684). The experiment in a line: qHTS Assay for Inhibitors and Substrates of Cytochrome P450 3A4 (AID 884; active = well fitted curve in the direction sought with a large enough effect; an effect the other way counts as inactive or inconclusive; also: potency is read from the fitted curve at half-maximal effect; nearly all actives have a fitted effect of over 50% in size). To be noted: recombinant CYP3A4, Luciferin-PPXE luminescence; series mostly up to 57.1 µM. In short, it runs like this:
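Luminescent readout of luciferin produced by CYP3A4 (20 nM) dealkylation of Luciferin-PPXE, 25 uM (its KM). NADPH-driven reaction ran 60 min at RT after 10 min compound preincubation; data scaled to 57 uM ketoconazole as 100% inhibition.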

The target of test [17] is Cytochrome P450 2C19 (Homo sapiens) (UniProt P33261). The experiment in a line: qHTS Assay for Inhibitors and Substrates of Cytochrome P450 2C19 (AID 899; active = well fitted curve in the direction sought with a large enough effect; an effect the other way counts as inactive or inconclusive; also: potency is read from the fitted curve at half-maximal effect; nearly all actives have a fitted effect of over 60% in size). To be noted: recombinant CYP2C19, luciferin-H EGE luminescence; series mostly up to 57.1 µM. In a few lines: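 In 50mM KPO4, the reaction held 5nM enzyme and KM-level (10uM) Luciferin-H EGE; it ran 60 min at 37C after NADPH regeneration and a 10 min compound preincubation. Luminescence values were scaled to 57uM ketoconazole as complete inhibition.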

Test [18] can be described thus: Confirmation and Secondary Assay for Modulators of Hemoglobin Beta Chain Splicing at IVS2 654 locus (AID 910; active = well fitted curve in the direction sought with a large enough effect; an effect the other way counts as inactive or inconclusive; also: % of control where 0% means no effect). To be noted: HeLa EGFP-654 splicing reporter, GFP fluorescence, 48 h; series mostly up to 38.3 µM. In short, it runs like this:
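HeLa cells stably carrying EGFP interrupted by mutant beta-globin IVS2-654 intron (CMV-driven) were treated with compound for 2 days at 37C; corrected splicing was scored as total peak GFP intensity per well (488 nm excitation, 500-520 nm emission).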

Unmarked numbers belong to inactive results. Records with an inconclusive call do not appear. The source made the active and inactive calls. Unless noted, calls follow the shape of the dose curve; as a rule, active = well fitted curve in either direction with a large enough effect (not every such curve was filed as active); inconclusive = small, poorly fitted or top-dose-only effect, or another doubt; inactive = flat fitted curve, though single readings scatter. Some results are limits rather than exact numbers.

Glucocorticoid receptor (Homo sapiens), sequence (P04150 whole entry, looked up, the tested form may be a part): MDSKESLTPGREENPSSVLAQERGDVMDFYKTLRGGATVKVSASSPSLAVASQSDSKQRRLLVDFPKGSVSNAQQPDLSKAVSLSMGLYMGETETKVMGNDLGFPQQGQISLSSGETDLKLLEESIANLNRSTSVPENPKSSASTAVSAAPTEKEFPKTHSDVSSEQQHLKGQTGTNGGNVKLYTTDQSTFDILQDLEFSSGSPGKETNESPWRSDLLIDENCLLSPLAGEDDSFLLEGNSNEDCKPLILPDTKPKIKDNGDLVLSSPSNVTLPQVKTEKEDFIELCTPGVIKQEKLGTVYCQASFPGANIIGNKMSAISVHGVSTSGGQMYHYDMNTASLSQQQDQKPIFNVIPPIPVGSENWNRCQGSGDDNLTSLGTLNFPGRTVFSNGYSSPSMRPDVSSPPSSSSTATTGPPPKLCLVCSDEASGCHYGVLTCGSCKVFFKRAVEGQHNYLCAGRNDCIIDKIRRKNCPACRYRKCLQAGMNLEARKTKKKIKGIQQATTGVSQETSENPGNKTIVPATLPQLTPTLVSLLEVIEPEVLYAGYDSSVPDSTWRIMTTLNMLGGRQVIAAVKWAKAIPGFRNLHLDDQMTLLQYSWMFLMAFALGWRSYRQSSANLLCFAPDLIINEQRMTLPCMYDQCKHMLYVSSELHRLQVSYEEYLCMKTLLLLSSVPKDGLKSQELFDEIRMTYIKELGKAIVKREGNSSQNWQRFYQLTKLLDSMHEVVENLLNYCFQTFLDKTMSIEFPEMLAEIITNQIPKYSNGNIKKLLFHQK
3',5'-cyclic-AMP phosphodiesterase 4B (Homo sapiens), sequence (Q07343 whole entry, looked up): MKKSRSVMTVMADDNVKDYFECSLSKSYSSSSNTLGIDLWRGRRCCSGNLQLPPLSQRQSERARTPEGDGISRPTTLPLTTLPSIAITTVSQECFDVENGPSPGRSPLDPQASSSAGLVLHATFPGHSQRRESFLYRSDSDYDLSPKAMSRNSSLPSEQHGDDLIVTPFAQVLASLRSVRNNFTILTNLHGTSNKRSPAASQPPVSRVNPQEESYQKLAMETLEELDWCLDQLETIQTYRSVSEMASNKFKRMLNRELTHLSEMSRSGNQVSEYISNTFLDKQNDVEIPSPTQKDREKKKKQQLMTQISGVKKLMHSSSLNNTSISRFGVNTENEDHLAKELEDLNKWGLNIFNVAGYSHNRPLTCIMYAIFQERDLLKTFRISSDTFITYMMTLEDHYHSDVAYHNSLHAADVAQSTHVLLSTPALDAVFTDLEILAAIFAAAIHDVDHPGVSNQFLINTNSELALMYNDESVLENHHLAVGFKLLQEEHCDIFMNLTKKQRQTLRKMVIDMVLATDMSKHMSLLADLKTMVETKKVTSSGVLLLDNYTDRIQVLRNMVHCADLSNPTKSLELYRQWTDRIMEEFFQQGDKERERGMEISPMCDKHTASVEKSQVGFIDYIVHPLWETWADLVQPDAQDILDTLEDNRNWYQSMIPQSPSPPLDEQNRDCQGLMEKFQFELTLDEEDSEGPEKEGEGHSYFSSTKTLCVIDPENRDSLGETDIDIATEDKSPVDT
Cytochrome P450 3A4 (Homo sapiens), sequence (P08684 whole entry, looked up): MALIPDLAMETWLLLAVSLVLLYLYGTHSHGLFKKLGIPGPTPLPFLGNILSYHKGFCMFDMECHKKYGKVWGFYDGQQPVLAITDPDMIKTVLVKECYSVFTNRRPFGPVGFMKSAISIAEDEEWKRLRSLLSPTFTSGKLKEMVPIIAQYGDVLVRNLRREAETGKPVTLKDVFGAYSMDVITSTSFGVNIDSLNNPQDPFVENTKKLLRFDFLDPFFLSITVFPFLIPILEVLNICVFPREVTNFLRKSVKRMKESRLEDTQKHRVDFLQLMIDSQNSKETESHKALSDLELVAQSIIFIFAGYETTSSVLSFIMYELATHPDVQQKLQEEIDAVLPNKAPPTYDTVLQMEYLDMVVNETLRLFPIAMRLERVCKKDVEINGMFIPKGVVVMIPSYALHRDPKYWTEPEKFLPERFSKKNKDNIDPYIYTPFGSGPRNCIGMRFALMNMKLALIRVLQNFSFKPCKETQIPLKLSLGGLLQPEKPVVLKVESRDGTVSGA
Lysosomal acid glucosylceramidase (Homo sapiens), sequence (P04062 whole entry, looked up): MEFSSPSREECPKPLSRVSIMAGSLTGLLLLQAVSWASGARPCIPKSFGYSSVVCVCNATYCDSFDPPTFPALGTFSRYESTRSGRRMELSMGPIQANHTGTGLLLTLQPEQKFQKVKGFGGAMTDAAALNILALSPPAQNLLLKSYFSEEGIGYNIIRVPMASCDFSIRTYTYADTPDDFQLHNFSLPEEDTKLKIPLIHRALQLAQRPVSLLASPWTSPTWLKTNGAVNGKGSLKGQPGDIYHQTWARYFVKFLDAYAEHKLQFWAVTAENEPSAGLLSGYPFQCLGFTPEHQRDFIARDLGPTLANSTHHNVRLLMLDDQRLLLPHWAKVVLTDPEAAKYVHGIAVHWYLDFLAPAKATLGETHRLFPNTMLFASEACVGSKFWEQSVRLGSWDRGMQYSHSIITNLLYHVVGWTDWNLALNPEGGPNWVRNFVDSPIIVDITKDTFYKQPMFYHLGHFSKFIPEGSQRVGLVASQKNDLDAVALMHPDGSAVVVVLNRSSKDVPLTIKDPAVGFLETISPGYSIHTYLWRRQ
Cytochrome P450 1A2 (Homo sapiens), sequence (P05177 whole entry, looked up): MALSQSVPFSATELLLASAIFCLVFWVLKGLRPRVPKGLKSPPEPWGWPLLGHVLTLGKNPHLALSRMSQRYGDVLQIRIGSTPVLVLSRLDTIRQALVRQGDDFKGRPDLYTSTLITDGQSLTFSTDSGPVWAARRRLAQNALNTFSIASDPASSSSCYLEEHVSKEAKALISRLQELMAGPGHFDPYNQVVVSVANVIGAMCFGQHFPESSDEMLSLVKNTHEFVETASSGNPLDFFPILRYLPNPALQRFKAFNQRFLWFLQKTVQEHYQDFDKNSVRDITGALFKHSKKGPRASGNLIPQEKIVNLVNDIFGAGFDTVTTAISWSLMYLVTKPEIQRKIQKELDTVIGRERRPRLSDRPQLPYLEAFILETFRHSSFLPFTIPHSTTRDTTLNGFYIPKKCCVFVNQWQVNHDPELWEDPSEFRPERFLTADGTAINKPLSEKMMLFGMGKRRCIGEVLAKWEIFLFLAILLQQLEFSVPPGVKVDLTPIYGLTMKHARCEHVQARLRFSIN
Ubiquitin carboxyl-terminal hydrolase 1 (Homo sapiens), sequence (O94782 whole entry, looked up): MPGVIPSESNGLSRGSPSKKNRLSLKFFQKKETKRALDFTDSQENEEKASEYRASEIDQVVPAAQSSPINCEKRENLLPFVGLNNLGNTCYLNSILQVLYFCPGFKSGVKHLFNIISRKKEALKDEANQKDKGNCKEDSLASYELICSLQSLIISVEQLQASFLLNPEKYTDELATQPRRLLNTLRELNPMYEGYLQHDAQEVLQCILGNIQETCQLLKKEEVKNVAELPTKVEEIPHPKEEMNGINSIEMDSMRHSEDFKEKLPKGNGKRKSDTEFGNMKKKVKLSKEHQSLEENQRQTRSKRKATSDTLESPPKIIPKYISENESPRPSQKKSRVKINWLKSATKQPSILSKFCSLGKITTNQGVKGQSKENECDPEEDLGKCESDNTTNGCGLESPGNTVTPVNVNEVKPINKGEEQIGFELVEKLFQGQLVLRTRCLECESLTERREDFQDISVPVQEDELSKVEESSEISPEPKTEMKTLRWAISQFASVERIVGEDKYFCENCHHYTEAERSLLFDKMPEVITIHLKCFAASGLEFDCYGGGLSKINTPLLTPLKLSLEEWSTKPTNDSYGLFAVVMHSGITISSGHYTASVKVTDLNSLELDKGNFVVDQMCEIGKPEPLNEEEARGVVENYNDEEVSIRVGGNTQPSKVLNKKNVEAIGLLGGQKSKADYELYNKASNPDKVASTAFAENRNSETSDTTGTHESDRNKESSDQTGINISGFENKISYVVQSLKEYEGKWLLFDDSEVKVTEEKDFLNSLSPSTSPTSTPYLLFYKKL
Cytochrome P450 2C9 (Homo sapiens), sequence (P11712 whole entry, looked up): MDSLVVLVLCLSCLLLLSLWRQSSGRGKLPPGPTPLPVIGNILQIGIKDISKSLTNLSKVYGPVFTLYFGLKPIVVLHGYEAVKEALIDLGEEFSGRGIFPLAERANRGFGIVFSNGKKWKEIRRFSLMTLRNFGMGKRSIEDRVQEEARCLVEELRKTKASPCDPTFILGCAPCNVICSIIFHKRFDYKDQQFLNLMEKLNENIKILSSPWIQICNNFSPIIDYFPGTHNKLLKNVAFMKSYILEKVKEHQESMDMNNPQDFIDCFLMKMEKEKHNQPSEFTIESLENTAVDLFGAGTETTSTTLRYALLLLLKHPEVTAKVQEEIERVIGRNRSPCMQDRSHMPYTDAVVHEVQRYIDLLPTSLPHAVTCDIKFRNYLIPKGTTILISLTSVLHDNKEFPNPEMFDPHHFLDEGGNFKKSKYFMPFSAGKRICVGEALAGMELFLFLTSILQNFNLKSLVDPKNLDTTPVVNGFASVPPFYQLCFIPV
Cytochrome P450 2D6 (Homo sapiens), sequence (P10635 whole entry, looked up): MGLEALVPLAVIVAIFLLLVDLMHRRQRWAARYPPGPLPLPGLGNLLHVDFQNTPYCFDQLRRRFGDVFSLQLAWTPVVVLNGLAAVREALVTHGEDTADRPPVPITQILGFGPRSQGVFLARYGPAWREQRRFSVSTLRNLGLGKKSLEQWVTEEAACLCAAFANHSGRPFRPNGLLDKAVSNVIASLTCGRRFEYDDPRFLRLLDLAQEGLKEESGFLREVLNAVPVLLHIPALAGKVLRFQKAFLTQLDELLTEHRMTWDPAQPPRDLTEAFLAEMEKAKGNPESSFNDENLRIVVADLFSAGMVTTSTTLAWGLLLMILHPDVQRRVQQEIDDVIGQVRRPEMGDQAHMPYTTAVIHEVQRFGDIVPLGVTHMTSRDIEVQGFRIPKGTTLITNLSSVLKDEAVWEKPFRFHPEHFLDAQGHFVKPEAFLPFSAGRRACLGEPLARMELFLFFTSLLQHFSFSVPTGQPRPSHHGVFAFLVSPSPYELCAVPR

As for `COCCn1c(=O)c(-c2cc(F)cc(F)c2)nc2cnc(OCc3ccccc3)nc21`, the Potency in [1] was above 11.4 µM; in test [5], above 9.22 µM; in test [6], above 46 µM. For the same compound, the activity change, negative = inhibition in [2] was 8.07%; in [3] it was -6.33%. Also, the activity, negative = inhibition in [4] was -6.5%. The Potency result in [7] and in test [8] was “inactive” in each case. Moreover, in test [9], the result was inactive.
As for `COCCn1c(=O)c(-c2ccc(Cl)cc2)nc2cnc(Oc3ccc(OC)cc3)nc21`, the Potency is above 11.4 µM in test [1], above 9.22 µM in test [5] and above 46 µM in test [6]. Moreover, the results for the activity change, negative = inhibition in test [2] and in [3] were -18.1% and -1.47%, respectively. Moreover, the activity, negative = inhibition in test [4] was -2.62%. The Potency entry in test [7] and in [8] was “inactive” in each case. In addition, in test [9], the result was inactive.
Take `COc1ccc(C(=O)N2CCC[C@@]3(CCN(Cc4ccccc4)C3)C2)cc1`: the Potency was above 11.4 µM in test [1], 12.6 µM (active) in test [10], above 46 µM in test [6] and 7.94 µM (active) in test [12]. Besides, the activity change, negative = inhibition in test [2] was 13%. In test [4], the activity, negative = inhibition is -4.24%. Also, the Potency result in test [7], in test [8] and in [11] was “inactive” each time. Moreover, the result in [9] was inactive.
Consider `Cc1noc(C)c1-c1nc(NC2CC2)c2ccccc2n1`, for which the results for the Potency in test [1], in [5] and in [6] were above 11.4 µM, above 46 µM and above 46 µM, respectively. The results for the activity change, negative = inhibition in test [2] and in test [3] were 13.4% and -6.72%, respectively. In addition, the activity, negative = inhibition in test [4] is 7.05%. For the same compound, the Potency result in test [7], in test [8] and in [13] was “inactive” each time. In addition, in [9], the result was inactive.
In the case of `COc1cccc(Cn2c(=O)cnc3cnc(N4CCOCC4)nc32)c1`, the values for the Potency in test [1], in [5] and in [6] were above 11.4 µM, above 9.22 µM and above 46 µM, respectively. For the same compound, the results for the activity change, negative = inhibition in test [2] and in [3] were -21.3% and -0.938%, respectively. Also, the activity, negative = inhibition in [4] is -11%. For the same compound, the Potency result in [7] was “inactive”. For the same compound, in [9], the result was inactive.
`CNc1nc(-c2ccc(N(C)C)cc2)nc2ccccc12`: the Potency was 6.77 µM (active) in [1], 0.2 µM (active) in [10], above 46 µM in test [5] and above 46 µM in test [6]. In addition, the results for the activity change, negative = inhibition in test [2] and in test [14] were 15.8% and 108% [at 2.29 µM], respectively. Also, the Potency result in [7], in [8] and in test [11] was “inactive” each time. In addition, the call in [15] and in test [9] was inactive.
Regarding `Cc1cccc(CNc2ncncc2-c2cccc(NS(C)(=O)=O)c2)c1`, the Potency in [16] was 0.158 µM (active); in test [17], 6.31 µM (active). Besides, the Potency result in [18] and in test [13] was “inactive” each time. Besides, the call in test [15] was inactive.
Consider `COc1ccc(-c2nc3cnc(OC)nc3n(Cc3cccc(OC)c3)c2=O)cc1`, for which the Potency in test [16] is 2.51 µM (active).
Take `Cc1cnc(CNc2ncnc3ccc(-c4ccccc4C#N)cc23)cn1`: in test [18], the Potency result is “inactive”. Also, the call in [15] was inactive.
